Records with an inconclusive call do not appear. The source made the active and inactive calls. Rule for the calls: active = hit-call score of the fitted dose curve at least 0.9, where 1 is the maximum; inconclusive = response in the unintended direction; inactive = score below 0.9.
The compounds below were run against human Peripheral-type Benzodiazepine Receptor (PBR), TSPO (gene 706) (UniProt P30536) (assay: NVS_MP_hPBR: NovaScreen (NVS) Membrane Protein Assay for human Peripheral-type Benzodiazepine Receptor (PBR) (AID 2283331)).
Procedure: NVS_MP_hPBR is a biochemical, single-readout assay that uses extracted gene-proteins from Human colonic cell membranes in a tissue-based cell-free assay. Measurements were taken 1 hour after chemical dosing in a 48-well plate.NVS_MP_hPBR is one of one assay component(s) measured or calculated from the NVS_MP_hPBR assay. It is designed to make measurements of radioligand binding, a form of binding reporter, as detected with scintillation counting signals by Filter-based radiodetection technology.Data from the assay component NVS_MP_hPBR was analyzed into 1 assay endpoint. This assay endpoint, NVS_MP_hPBR, was analyzed in the positive analysis fitting direction relative to DMSO as the negative control and baseline of activity. Using a type of binding reporter, loss-of-signal activity can be used to understand changes in the binding as they relate to the gene TSPO. Furthermore, this assay endpoint can be referred to as a primary readout, because the performed assay has only produced 1 assay endpoint. To generalize the intended target to other relatable targets, this assay endpoint is annotated to the transporter intended target family, where the subfamily is cholesterol transporter.
Binding assays used specific radioligands (tritiated, iodinated) with non-radioactive competitive displacement ligands in agonist or antagonist protocols (as indicated) and various reference compounds and inhibitors to titrate specific binding to receptors and transporters. Most enzyme assays (CYPs, kinases, phosphatases, proteases, HDACs) used recombinant protein and specific substrates (fluorescence mostly, some colorimetric and radioactive) and inhibitors, followed by a biochemical separation of substrate and product. All assays for the biochemical HTS were initially run in duplicate at a single concentration (10 uM for CYP450 assays and 25 uM for all others). […] Each assay was run with positive and negative controls, and concurrent controls on every plate. The follow-up (secondary) screen tested active chemical-pairs in concentration series, as well as a few additional assays not tested in the primary screen, some selected negative inactives, and several cases re-run in the concentration series for confirmatory purposes.

human Peripheral-type Benzodiazepine Receptor (PBR), TSPO (gene 706), sequence (P30536 whole entry, looked up): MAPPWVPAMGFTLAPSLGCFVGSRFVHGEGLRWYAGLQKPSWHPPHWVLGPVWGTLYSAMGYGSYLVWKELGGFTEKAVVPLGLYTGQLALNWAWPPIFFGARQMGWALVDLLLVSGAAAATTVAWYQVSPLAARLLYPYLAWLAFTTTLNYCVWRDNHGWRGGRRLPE

Q: For N#Cc1c(Cl)c(Cl)c(Cl)c(C#N)c1Cl, which AC50 is on record?
A: Its AC50 is 9.01 µM (active).

Q: Which outcome does the source give for COP(=O)(OC)OC=C(Cl)Cl here?
A: The outcome was “inactive”.

Q: For CCC(C)(NC(=O)c1cc(Cl)c(C)c(Cl)c1)C(=O)CCl (stereo not drawn), which AC50 is on record?
A: Its AC50 is 25 µM (active).

Q: With O=S1OCC2C(CO1)C1(Cl)C(Cl)=C(Cl)C2(Cl)C1(Cl)Cl (stereo not drawn) as the compound, how does the outcome read?
A: Its outcome is “inactive”.

Q: With O=C(O)COc1ccc(Cl)cc1Cl as the compound, how does the outcome read?
A: Its outcome is “inactive”.

Q: Which outcome does the source give for ClC1C(Cl)C(Cl)C(Cl)C(Cl)C1Cl (stereo not drawn) here?
A: The outcome was “inactive”.

Q: COP(=S)(OC)Oc1ccc(SC)c(C)c1 was tested. Which AC50 did it give?
A: Its AC50 is 17.4 µM (active).

Q: CC(C)OC(=O)Nc1cccc(Cl)c1 was tested. Which AC50 did it give?
A: Its AC50 is 17.1 µM (active).

Q: Which outcome does the source give for O=C(O)CCCOc1ccc(Cl)cc1Cl here?
A: Its outcome is “inactive”.

Q: For CCOCN(C(=O)CCl)c1c(C)cccc1CC, which AC50 is on record?
A: The AC50 was 1.88 µM (active).

Q: With Oc1ccc(Cl)cc1Cc1ccccc1 as the compound, how does the AC50 read?
A: The AC50 was 17.1 µM (active) [middle of 7 runs].

Q: For COc1nn(CSP(=S)(OC)OC)c(=O)s1, which outcome is on record?
A: The outcome was “inactive”.

Q: Which AC50 does the source give for COP(=S)(OC)Oc1ccc([N+](=O)[O-])cc1 here?
A: Its AC50 is 19.5 µM (active).

Q: CC[C@H](C)[C@H]1O[C@]2(C=C[C@@H]1C)C[C@@H]1C[C@@H](C/C=C(\C)[C@@H](O[C@H]3C[C@H](OC)[C@@H](O[C@H]4C[C@H](OC)[C@@H](O)[C@H](C)O4)[C@H](C)O3)[C@@H](C)/C=C/C=C3\CO[C@@H]4[C@H](O)C(C)=C[C@@H](C(=O)O1)[C@]34O)O2 (tested in a mixture with another compound) was tested. Which AC50 did it give?
A: The AC50 was 0.363 µM (active).

Q: With CC(C)(C)C(O)C(Oc1ccc(Cl)cc1)n1cncn1 (stereo not drawn) as the compound, how does the outcome read?
A: The outcome was “inactive”.

Q: Which outcome does the source give for CNC(=O)CSP(=S)(OC)OC here?
A: Its outcome is “inactive”.

Q: How did the AC50 turn out when CCN(CC)C(=O)SCc1ccc(Cl)cc1 was run?
A: The AC50 was 22.2 µM (active).

Q: Which outcome does the source give for COC(=O)c1ccccc1S(=O)(=O)NC(=O)Nc1nc(C)nc(OC)n1 here?
A: Its outcome is “inactive”.

Q: With CC(C)N(C(=O)COc1nnc(C(F)(F)F)s1)c1ccc(F)cc1 as the compound, how does the AC50 read?
A: The AC50 was 0.27 µM (active).

Q: How did the outcome turn out when Oc1cc(Cl)ccc1Oc1ccc(Cl)cc1Cl was run?
A: Its outcome is “inactive”.

Q: How did the outcome turn out when O=[N+]([O-])/N=C1\NCCN1Cc1ccc(Cl)nc1 was run?
A: The outcome was “inactive”.

Q: CCCN(CCOc1c(Cl)cc(Cl)cc1Cl)C(=O)n1ccnc1 was tested. Which AC50 did it give?
A: The AC50 was 2.59 µM (active).

Q: With CC1(C)C(C=C(Cl)Cl)C1C(=O)OC(C#N)c1ccc(F)c(Oc2ccccc2)c1 (stereo not drawn) as the compound, how does the outcome read?
A: Its outcome is “inactive”.

Reference: PubChem BioAssay (EPA / NIEHS)
